This note sets out measurements from the supplement of paper PMC7366291.

Where a name gives a salt, the structure may show the parent alone. ± gives the standard deviation or the standard deviation of the averaged measurements.

Holding throughout (details): 25 µM; exposure: 24-48 hpf
For experiment [1], the system named is Danio rerio Tg(wt1b:EGFP) embryo, pronephros. The experiment in a line: glomerular separation, fold change vs DMSO control; higher = glomeruli further apart (abnormal). The procedure, abridged:
(§1)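 Features are reported as fold changes against the mean of same-day DMSO-treated embryos. Before that, values more than 2 SD away from the feature mean were excluded. The embryos, dechorionated Tg(wt1b:EGFP) zebrafish, had been exposed from 24 to 48 hpf at 28.5°C to 25 μM compound in 0.5% DMSO in HEPES-buffered E3 with 0.003% PTU, and distances and angles came from 16 manually set points on maximum projections of dorsal pronephros images in Fiji.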

Experiment [2] has the same test system. Briefly: glomerular width (mean of left and right), fold change vs DMSO control; higher = wider glomerulus. In short, it runs like this: as §1
For experiment [3] the test system is unchanged. The experiment in a line: fraction of imaged embryos annotated as normal kidney; higher = less nephrotoxic; extreme values may be limits of the assay. In short, it runs like this: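 Tricaine-anaesthetised Tg(wt1b:EGFP) zebrafish larvae were oriented dorsally in agarose-filled 96-well plates, and their pronephroi were recorded by widefield fluorescence at 470 nm in 10 z-slices. Before this, the dechorionated embryos had been exposed in 12-well plates to 25 μM compound in 0.5% DMSO and 5 mM HEPES-buffered E3 with 0.003% PTU, from 24 to 48 hpf at 28.5°C. Maximum projections were annotated manually for each embryo, and the read-out is the fraction per treatment classed as normal kidney.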

For experiment [4] the test system is unchanged. Briefly: pronephric angle neck segment to proximal convoluted tubule (mean of left and right), fold change vs DMSO control; higher = larger pronephric angle. In short, it runs like this:
as §1

Regarding `CC(Oc1c(Cl)cccc1Cl)C1=NCCN1` (centres undefined) [Lofexidine], the glomerular separation in experiment [1] amounted to 1.06 ± 0.22. The glomerular width in experiment [2] was found to be 0.9921 ± 0.0057. In addition, the “fraction of imaged embryos annotated as normal kidney” value (“fraction of imaged embryos annotated” for short) in experiment [3] came out at 0.833. For the same compound, the “pronephric angle neck segment” value in experiment [4] amounted to 0.96 ± 0.028.
Taken in the same sequence, the figures for `O=C(CCCN1CCN(c2ccccn2)CC1)c1ccc(F)cc1` [Azaperone] were 1.11 ± 0.43, 0.925 ± 0.039, 0.833 and 1 ± 0.019.
For `CCCCC(CC)CN1CN(CC(CC)CCCC)CC(C)(N)C1` (centres undefined) [Hexetidine], in that order: 1.05 ± 0.29, 0.9542 ± 0.0081, 0.75 and 0.9331 ± 0.005.
For `CCN(CC)CCOC(=O)C1(c2ccc([N+](=O)[O-])cc2)CCCC1` [Nitrocaramiphen hydrochloride], in that order: 0.899 ± 0.43, 0.971 ± 0.037, 0.909 and 0.984 ± 0.075.
`CC=CC1=C(C(=O)O)N2C(=O)[C@@H](NC(=O)[C@H](N)c3ccc(O)cc3)[C@H]2SC1` [Cefprozil]: the glomerular separation in experiment [1] was 0.967 ± 0.4. The glomerular width in experiment [2] amounted to 1.086 ± 0.0056. Besides, the “fraction of imaged embryos annotated” value in experiment [3] was found to be 0.917. The “pronephric angle neck segment” value in experiment [4] turned out to be 0.965 ± 0.061.
Taken in the same sequence, the figures for `CN1CCCN=C1/C=C/c1cccs1` [Pyrantel tartrate] were 0.9 ± 0.18, 0.937 ± 0.024, 0.917 and 1.074 ± 0.0072.
`CCn1cc(C(=O)O)c(=O)c2cc(F)c(N3CCN(C)CC3)cc21` [Pefloxacine] registered a glomerular separation in experiment [1] of 0.997 ± 0.31. The glomerular width in experiment [2] was 1.01 ± 0.021. In addition, in experiment [3], the “fraction of imaged embryos annotated” value was found to be 1. Besides, the “pronephric angle neck segment” value in experiment [4] was found to be 1.01 ± 0.018.
Taken in the same sequence, the figures for `COc1ccc(C2CNC(=O)C2)cc1OC1CCCC1` (centres undefined) [Rolipram] were 0.895 ± 0.31, 0.955 ± 0.023, 0.833 and 1.08 ± 0.086.
Taken in the same sequence, the figures for `CCCCOC(=O)c1ccc(N)cc1` [Butamben] were 1.07 ± 0.41, 1.04 ± 0.12, 0.917 and 0.9834 ± 0.0087.
Taken in the same sequence, the figures for `COc1cc(C(=O)NCc2ccc(OCCN(C)C)cc2)cc(OC)c1OC` [Trimethobenzamide hydrochloride] were 1.09 ± 0.18, 1.05 ± 0.012, 0.833 and 0.9712 ± 0.0027.
Regarding `NC(=O)N/N=C/c1ccc([N+](=O)[O-])o1` [Nitrofural], the glomerular separation in experiment [1] amounted to 0.881 ± 0.24. In experiment [2], this compound showed a glomerular width of 1.02 ± 0.047. Moreover, the “fraction of imaged embryos annotated” value in experiment [3] was 1. The “pronephric angle neck segment” value in experiment [4] turned out to be 0.982 ± 0.017.
